Screening data deposited in PubChem by Broad Institute.
The list is not random: actives were taken first. Their share in the collection is about 6.8%.
Pf Dd2 growth – P. falciparum Dd2 growth inhibitors, primary screen, SYBR Green fluorescence, single dose replicates | 94,000 tested, 2.3% active | activity change, % at 10 µM | 72 h; hits give low values; in the data active = activity change below about -80%
C diff HTS – C. difficile growth inhibitors, primary screen, HTS; AID 1259249, 2017; 86,000 tested, 0.25% active; growth activity, negative = inhibition, % at 16 µg/mL (by protocol); Clostridium difficile clinical isolate growth, OD600, 24 h; hits give low values;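 active = mean growth activity at or below -80% and every replicate also at or below -80%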
T cruzi growth – T. cruzi intracellular proliferation inhibitors, primary screen, cell-based, beta-gal Tulahuen parasites, NIH3T3 host, luminescence; T. cruzi beta-gal in NIH3T3, GalScreen luminescence, 90 h; inhibition, % at 8.34 µM; 77,000 tested, 5.9% active; AID 624255, 2012;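 active = mean inhibition above about 93%, with at least 55% of replicates each passing it, limit read from the data, passing the limit was not always enough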
Each line names hits and unclear results; the compound was inactive in the other large screens.

COc1cccc(CN2CC3(CCN(CC4CCOCC4)CC3)c3c([nH]c4cc(OC)ccc34)[C@@H]2CO)c1	none (no result: T cruzi growth)
COc1cccc(CN2CC3(CCN(CC4CC4)CC3)c3c([nH]c4cc(OC)ccc34)[C@H]2CO)c1	Pf Dd2 growth -92 (no result: T cruzi growth)
CCCC#Cc1ccc2c(c1)O[C@H](CN(C)C(=O)Nc1ccc(OC)cc1)[C@H](C)CN([C@H](C)CO)S2(=O)=O	Pf Dd2 growth -87.2 (no result: C diff HTS)
C[C@@H]1CCCCO[C@H](CN(C)C(=O)c2ccccc2)[C@@H](C)CN([C@@H](C)CO)C(=O)c2cc(NC(=O)Nc3ccc4c(c3)OCO4)ccc2O1	Pf Dd2 growth -81
Cc1ccc(S(=O)(=O)Nc2ccc3c(c2)C(=O)N([C@@H](C)CO)C[C@H](C)[C@@H](CN(C)C(=O)NC2CCCCC2)OCCCC[C@H](C)O3)cc1	none
COCC#Cc1ccc(CC[C@H]2O[C@H]3CC[C@H](CO)O[C@H]3C[C@H]2n2cc(C3CC3)nn2)cc1	none (no result: T cruzi growth)
Cc1ccc(S(=O)(=O)Nc2ccc3c(c2)C(=O)N([C@@H](C)CO)C[C@@H](C)[C@@H](CN(C)C(=O)Nc2c(C)noc2C)OCCCC[C@@H](C)O3)cc1	none
COc1ccc(NC(=O)N(C)C[C@@H]2Oc3c(NC(=O)CCCCCC(=O)Nc4ccccc4N)cccc3C(=O)N([C@@H](C)CO)C[C@@H]2C)cc1	none (no result: T cruzi growth)
COc1cccc(NC(=O)N2[C@H](CO)[C@@H](c3ccccc3)[C@H]2CNCC(C)C)c1	none
C[C@@H]1CN([C@@H](C)CO)C(=O)Cc2cc(NS(=O)(=O)c3cccs3)ccc2O[C@H]1CN(C)C(=O)Nc1ccc2c(c1)OCO2	none
CNC[C@H]1Oc2cc(-c3cccc(C(=O)N(C)C)c3)ccc2S(=O)(=O)N([C@@H](C)CO)C[C@H]1C	none (no result: T cruzi growth)
C[C@H](CO)N1C[C@H](C)[C@H](CN(C)CC2CCOCC2)Oc2ncc(C#Cc3ccccn3)cc2C1=O	none
COc1ccc2c3c([nH]c2c1)[C@H](CO)N(Cc1cc(F)ccc1F)CC31CCN(C(C)=O)CC1	Pf Dd2 growth -90.3 (no result: T cruzi growth)
C[C@H](CO)N1C[C@H](C)[C@H](CN(C)C(=O)Nc2ccc3c(c2)OCO3)OCc2ccccc2-c2c(n(C)c3ccccc23)C1=O	Pf Dd2 growth -84.7
CCNC(=O)C[C@H]1CC[C@H]2[C@@H](COC[C@H](O)CN2C(=O)Nc2c(C)noc2C)O1	none (no result: C diff HTS)
CCCNC(=O)C[C@@H]1C[C@H]2c3cc(NC(=O)Nc4ccc(OC)cc4)ccc3O[C@H]2[C@@H](CO)O1	none
CC(C)NC(=O)N(C)C[C@H]1Oc2ccc(NC(=O)c3ccncc3)cc2CC(=O)N([C@H](C)CO)C[C@@H]1C	none (no result: T cruzi growth)
COC(=O)C[C@H]1CC[C@H]2[C@@H](COC[C@H](O)CN2S(=O)(=O)c2ccccc2C)O1	none
Cc1ccc(S(=O)(=O)Nc2cccc3c2O[C@H](CN(C)Cc2ccncc2)[C@H](C)CN([C@H](C)CO)C3=O)cc1	none
C[C@@H]1CN([C@@H](C)CO)C(=O)c2cccc(NC(=O)c3nc4ccccc4s3)c2O[C@@H]1CN(C)Cc1ccc(C(=O)Nc2ccccc2N)cc1	Pf Dd2 growth -91 (no result: C diff HTS)
C[C@H](CO)N1C[C@H](C)[C@H](CN(C)Cc2cccnc2)Oc2cc(-c3cccnc3)ccc2S1(=O)=O	none
CCCc1cn(CC[C@H]2CC[C@@H](NS(=O)(=O)c3ccc(-c4ccccc4)cc3)[C@H](CO)O2)nn1	Pf Dd2 growth -94
COc1ccc(CNC(=O)C[C@H]2C=C[C@@H](NS(=O)(=O)c3cccc(OC)c3)[C@@H](CO)O2)cc1	Pf Dd2 growth -91 (no result: T cruzi growth)
COc1ccc2c3c([nH]c2c1)[C@@H](CO)N(Cc1cccc(F)c1)CC31CN(C(C)=O)C1	Pf Dd2 growth -85 (no result: T cruzi growth)
C[C@@H]1CN([C@@H](C)CO)C(=O)c2cc(-c3cccc(F)c3)cnc2O[C@@H]1CN(C)S(C)(=O)=O	none
COc1cccc(NC(=O)N2[C@@H](CO)[C@H](c3ccccc3)[C@@H]2CNCC(C)C)c1	Pf Dd2 growth -91.1 (no result: T cruzi growth)
C[C@H]1CN([C@@H](C)CO)C(=O)c2cccc(NC(=O)CCCCCC(=O)Nc3ccccc3N)c2O[C@@H]1CN(C)C(=O)Nc1ccccc1	none (no result: T cruzi growth)
COc1ccc(CN(C)C[C@H]2Oc3c(NC(=O)CCCCCC(=O)Nc4ccccc4N)cccc3C(=O)N([C@@H](C)CO)C[C@@H]2C)cc1	Pf Dd2 growth -94 (no result: T cruzi growth)
CCCNC(=O)N[C@H]1CC[C@H](CC(=O)N2CCN(C)CC2)O[C@@H]1CO	none (no result: C diff HTS)
OC[C@@H]1CC[C@@H]2O[C@H](CCc3ccc(C#Cc4ccccc4)cc3)[C@H](n3cc(-c4ccccc4)nn3)C[C@@H]2O1	Pf Dd2 growth -84 (no result: T cruzi growth)
C[C@H](CO)N1C[C@H](C)[C@H](CN(C)Cc2ccc(-c3ccccc3)cc2)Oc2c(NC(=O)c3nc4ccccc4s3)cccc2C1=O	none
C[C@H]1CN([C@@H](C)CO)C(=O)c2cc(-c3cncnc3)cnc2O[C@@H]1CN(C)C(=O)CN1CCOCC1	none (no result: T cruzi growth)
